Screening results as filed in PubChem.
DT40 TDP1 CPT: growth inhibition of DT40 Tdp1-/-;hTDP1 cells with camptothecin (screen for TDP1 inhibitors); chicken DT40 Tdp1-/-;hTDP1 cells + 20 nM CPT, ATP luminescence, 48 h; Potency, µM (doses to about 46.2 µM), without a hit: top-dose activity change, negative = growth inhibition, usual class: inhibitors; 12% of 420,000 active; note: potency is the fitted concentration of half-maximal effect; % is set by controls: 0 for no effect and ±100 for the full control effect; nearly all actives have a fitted effect of over 55% in size
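Cell growth measured by CellTiter-Glo luminescence after a minimum 48 h, 37 C compound exposure with 20 nM CPT in Tdp1-knockout DT40 cells stably expressing hTDP1, seeded 400/well; qHTS titration format.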
DT40 TDP1 no CPT: qHTS for Inhibitors of human tyrosyl-DNA phosphodiesterase 1 (TDP1): qHTS in cells in absence of CPT. DT40 Tdp1-/- hTDP1 cells, no CPT, ATP luminescence, 48 h. Potency, µM (series often up to 46.2 µM), without a hit: at the top dose activity change, negative = growth inhibition, actives largely listed as inhibitors. 15% of 420,000 active. AID 686978, 2013; note: potency is the fitted concentration of half-maximal effect; % is set by controls: 0 for no effect and ±100 for the full control effect; nearly all actives have a fitted effect of over 55% in size
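Cells were dispensed at 400 per well, compounds added by pin tool, plates incubated ≥48 hr at 37 °C, then CellTiter-Glo added for 30 min at room temperature before luminescence reading. Line: DT40 Tdp1-/- complemented with hTDP1; camptothecin omitted.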
HepG2 tox: HepG2 cytotoxicity, counter-screen for TGF-b inhibitors; HepG2 CAGA-GFP viability, ATP luminescence, 18 h; Potency, µM (highest dose often 46.1 µM), for the others: at the highest dose activity change, negative = cytotoxicity, hits mostly cytotoxic; 0.76% of 410,000 active; AID 588856; note: potency is the fitted concentration of half-maximal effect
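HepG2 CAGA-GFP cells (1000/well, DMEM with 1% FBS) received compound, then TGF-beta at 500 pg/mL final, and were incubated 18 hours at 37 degrees C. Viability was read by CellTiter-Glo luminescence. Media-only wells were set as complete cell-killing and DMSO as no toxicity.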
TGFb inhibitor: TGF-b pathway inhibition. HepG2 CAGA-GFP TGF-b/SMAD3 reporter, GFP fluorescence, 18 h; TGF-beta stimulated, 500 pg/mL final. Potency, µM (series often up to 46.1 µM), for the others: at the top dose activity, negative = inhibition, most hits filed as inhibitors. 1.2% of 410,000 active; note: potency is the fitted concentration of half-maximal effect; % is set by controls: 0 for no effect and ±100 for the full control effect; nearly all actives have a fitted effect of over 65% in size
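Cell-based qHTS in HEPG2 carrying a CAGA-GFP Smad reporter; compounds added before 500 pg/mL final TGF-beta, 18 h incubation at 37 degrees C, GFP fluorescence quantified per cell by imaging cytometry.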
S-ASM inh: human S-ASM enzyme inhibition. 0.006% of 340,000 active. placental ASM, HMU-PC fluorogenic substrate, 60 min. AID 504937. Potency, µM (series often up to 57.5 µM), inactives show top-dose activity change, negative = inhibition, hits mostly inhibitors. P17405; note: potency is the fitted concentration of half-maximal effect
Target sequence (P17405 47-631 limits assumed): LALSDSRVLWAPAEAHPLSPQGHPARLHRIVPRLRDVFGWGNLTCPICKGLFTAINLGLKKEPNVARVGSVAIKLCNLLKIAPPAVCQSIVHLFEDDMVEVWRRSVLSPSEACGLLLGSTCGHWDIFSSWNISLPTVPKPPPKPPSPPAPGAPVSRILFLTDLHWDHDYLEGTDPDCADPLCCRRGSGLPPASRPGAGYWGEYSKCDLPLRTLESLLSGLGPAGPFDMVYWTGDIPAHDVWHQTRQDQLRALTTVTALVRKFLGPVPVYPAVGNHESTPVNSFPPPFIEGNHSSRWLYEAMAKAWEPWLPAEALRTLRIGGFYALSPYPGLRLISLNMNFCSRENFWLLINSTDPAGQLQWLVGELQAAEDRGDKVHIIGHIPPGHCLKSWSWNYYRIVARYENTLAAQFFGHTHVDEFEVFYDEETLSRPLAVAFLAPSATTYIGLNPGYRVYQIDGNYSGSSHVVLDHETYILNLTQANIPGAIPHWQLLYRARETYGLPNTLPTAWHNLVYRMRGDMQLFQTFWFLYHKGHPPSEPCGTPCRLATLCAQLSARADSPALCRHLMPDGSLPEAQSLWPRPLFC
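Human placenta-derived ASM enzyme was preincubated with compound for 10 minutes at room temperature, then given fluorogenic substrate HMU-PC0 (9 uM final) for 60 minutes at 37 °C; a pH 10 stop preceded fluorescence reading at Ex 386/Em 447 nm.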
IL1B secr inh: inflammasome signaling inhibition, IL-1 beta readout; THP-1 LPS/ATP IL-1B secretion, AlphaLISA, 16 h; active compounds read low; AID 743279; 4.7% of 360,000 active; activity change, % at 57.5 µM; in the data active = activity change below about -50%; inconclusive = mostly about -30% to -49%; note: % is set by controls: 0 for no effect and ±100 for the full control effect
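THP-1 cells pretreated 1 hr with compounds (up to 57.5 uM final), then stimulated with LPS (250 ng/mL final) plus ATP (1.25 mM final); secreted IL-1B measured by AlphaLISA after 16 hr, decreased signal indicating inhibition.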
* marks the source's active call; other numbers are inactive results; u = inconclusive; x = no result given. The list is not random: actives were taken first. Their share in the collection is about 19%. Unless noted, calls come from the whole dose curve; as a rule, active = well fitted curve in the direction sought with a large enough effect; inconclusive = small, poorly fitted or top-dose-only effect, or another doubt; inactive = no such curve, though single readings can be large; an effect the other way counts as inactive or inconclusive.

SMILES | DT40 TDP1 CPT | DT40 TDP1 no CPT | HepG2 tox | TGFb inhibitor | S-ASM inh | IL1B secr inh
C[C@]1(OC(=O)/C=C/c2ccccc2)C[C@@H](O)[C@]2(O)C=CO[C@@H](O[C@@H]3O[C@H](CO)[C@@H](O)[C@H](O)[C@H]3O)[C@@H]21 | 2% | -1% | -10% | -5% | 12% | 16
CN1C(=O)/C(=C/c2ccccc2Cl)Sc2ccc(C(=O)NCc3cccnc3)cc21 | u | u | -34% | u | 1% | -69*
C(=N\Nc1nc2ccccc2s1)/c1ccco1 | -24% | u | 5% | -4% | -3% | u
COc1ccc(C2c3cc4c(cc3OC(N3CCOCC3)C2C)OCO4)c(OC)c1 (stereo unspecified) | 5.2µM* | 4.1µM* | -15% | u | -4% | 22
COc1cc(NC(=O)/C=C/c2ccccc2)c(C(=O)O)cc1OC | u | u | 0% | -21% | 6% | -4
CCOc1ccc(CN(C)C(=O)c2ccc3c(c2)NC(=O)C(C)S3)cc1OC (stereo unspecified) | u | u | -5% | -17% | 1% | 15
CNc1nc(Nc2ccc(C)cc2C)c2sccc2n1 | 13µM* | 16µM* | 4% | u | x | 0
O=[N+]([O-])c1ccc(C=NN2CCCCCC2)cc1 | u | 18µM* | -23% | -8% | -14% | u
O=C(NC(=S)Nc1ccccc1N1CCCCC1)c1cccs1 | 16µM* | 21µM* | -25% | u | -1% | 11
COc1ccc(CCN2C(=O)N(c3ccc(F)cc3)C(=O)C2CC(=O)Nc2ccc(F)c(F)c2)cc1 (stereo unspecified) | 12µM* | 21µM* | -60% | u | x | x
Cc1ccc(CN2CCC[C@]3(N[C@H](c4ccc(C)cc4)[C@@H]4C(=O)N(C)C(=O)[C@@H]43)C2=O)cc1 | u | u | -15% | -1% | x | -13
CC(C(=O)N1CCN(c2ccc(Cl)cc2)CC1)c1ncc(C(F)(F)F)cc1Cl (stereo unspecified) | 18µM* | 23µM* | -30% | -6% | -5% | u
O=C(N/N=C/c1cccc(F)c1)c1cc(-c2ccco2)nc2ccccc12 | 15µM* | 10µM* | -27% | 0% | 29% | 29
O=C(Cn1nc(-c2ccccc2)c2ccccc2c1=O)NCCO | 10% | 3% | 6% | 12% | 3% | -3
COc1ccc(C(O)c2nc(-c3cccc(CO)c3)cs2)cc1 (stereo unspecified) | u | u | -9% | 4% | x | 12
CCC(C)[C@H]1CNC(=O)C(=O)N1CC(C)(C)C (stereo partly specified) | 1% | 0% | x | x | x | 5
Cc1ccc(C(=O)N/C(=C\c2cccs2)C(=O)NCCc2c[nH]c3ccccc23)cc1 | u | u | -3% | u | -11% | -63*
Cc1nn(C)c2c1c(-c1ccccc1)cc(=O)n2Cc1ccccc1Cl | u | u | -3% | 9% | x | x
COc1ccc(OC)c(N(CC(=O)NC2CCCC2)S(=O)(=O)c2ccc(OC)c(OC)c2)c1 | 15µM* | 15µM* | 2% | 19% | x | 20
CCOC(=O)c1nnn2c1nc(N1CCN(C)CC1)c1ccccc12 | 1% | -10% | 2% | 5% | -1% | -16
CC(=O)NC12CC3CC(C1)CC(C(=O)N1CCN(S(=O)(=O)c4cccc([N+](=O)[O-])c4)CC1)(C3)C2 | u | -2% | -4% | -2% | 2% | 14
CC12CCC(c3c1nc1ccccc1[n+]3[O-])C2(C)C (stereo unspecified) | u | 18µM* | -5% | 0% | 5% | 3
Cc1cc(C)c2c(n1)nn1c(C)c(CCC(=O)NCc3ccc(Cl)cc3)c(C)nc21 | -26% | u | -4% | -9% | x | x
COc1cccc(NC(=O)CC(=O)c2ccccc2)c1 | 9% | -15% | -21% | 10% | -2% | -5
COC(=O)C1=CC(C(=O)c2cccs2)=NN(c2ccc(OC)cc2)C1C(=O)OC (stereo unspecified) | u | u | -30% | -27% | -12% | -69*
Cc1ccc2cccc(Oc3ncnc4scc(-c5ccccc5)c34)c2n1 | u | u | -1% | 0% | -13% | 0
